Reference: PubChem BioAssay
Active and inactive are the calls of the source. Unless noted, the rule behind the calls is not given here.

biological target: Dihydroorotate dehydrogenase (quinone), mitochondrial (Plasmodium falciparum (isolate 3D7)) (UniProt Q08210); assay: inhibition of P. falciparum DHODH – biochemical, C-terminal His tag, absorbance 600 nm, primary screen (AID 1175); conditions: PfDHODH enzyme, DCIP absorbance 600 nm; higher = more signal, called active from +8 up or from −8 down;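 note: recombinant parasite enzyme with a five histidine tag at its C terminus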
Sequence (Q08210 whole entry, looked up): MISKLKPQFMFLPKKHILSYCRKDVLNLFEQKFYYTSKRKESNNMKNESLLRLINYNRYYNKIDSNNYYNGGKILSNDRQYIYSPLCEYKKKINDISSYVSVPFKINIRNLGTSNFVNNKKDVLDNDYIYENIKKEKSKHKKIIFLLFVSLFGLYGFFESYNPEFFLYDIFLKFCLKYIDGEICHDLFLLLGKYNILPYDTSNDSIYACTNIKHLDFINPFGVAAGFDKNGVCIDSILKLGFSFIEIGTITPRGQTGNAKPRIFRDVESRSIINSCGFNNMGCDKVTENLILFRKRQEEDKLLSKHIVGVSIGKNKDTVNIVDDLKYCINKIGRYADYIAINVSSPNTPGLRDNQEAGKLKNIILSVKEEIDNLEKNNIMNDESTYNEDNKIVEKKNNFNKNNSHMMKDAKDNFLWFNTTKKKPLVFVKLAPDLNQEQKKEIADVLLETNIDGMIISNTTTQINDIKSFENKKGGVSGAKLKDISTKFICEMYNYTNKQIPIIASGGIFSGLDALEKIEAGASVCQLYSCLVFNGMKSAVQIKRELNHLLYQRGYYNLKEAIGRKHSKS
Note: test concentration not given here.

Composite z-score, inactive:
[N-]=[N+]=Nc1ccccc1[C@@H]1OC(c2ccc(OCCCO)cc2)=N[C@]1(CCS(=O)(=O)c1ccccc1)C(=O)NCCN1CCOCC1 0.313
COCCCNC(=O)[C@@H]1c2ccccc2C(=O)N(Cc2ccccc2C(F)(F)F)[C@H]1c1ccc(CO)cc1 -0.955
NC(=O)N1C(=O)C2C(C1=O)C1C=C(CCCO)C2C(c2cccs2)N1Cc1cc2c(cc1Br)OCO2 (stereo not given) -1.72
CCOC(=O)C[C@H]1[C@H](OC(=O)c2ccccc2-c2ccccc2)[C@@H](NC(=O)CC(C)C)c2cc(OCCCO)ccc2N1C(=O)c1ccc2ccccc2n1 -0.112
CN1C(=O)C2C=CC(C(O)C3CCCCC3)N(N3CCCCC3)C2C1=O (stereo not given) 0.419
CO[C@H]1O[C@H](CO)[C@@H](OC(=O)Nc2ccc(C(F)(F)F)cc2)[C@H](OC(=O)Nc2ccc3c(c2)OCO3)[C@H]1OC(=O)Nc1ccc2c(c1)OCO2 -0.605
NCCCCCCNC(=O)[C@@H]1C[C@@H]2C(=O)N3CCC[C@H]3C(=O)N2[C@@H]1c1ccc(O)cc1 -1.18
CCOC(=O)[C@H]1C/C=C/C[C@H](C(=O)OCC)C(=O)O[C@H]2[C@@H](OC)O[C@H](CO)[C@@H](OC(=O)CCc3ccccc3)[C@@H]2OC1=O -0.915
C[C@]12C(=O)N(CCCCCCO)[C@@H]3C(=O)N(c4ccc(Cl)cc4)CC=CC31O[C@@H]1/C=C\CCCOC(=O)C12 (stereo not given in full) -0.699

Composite z-score, active:
COC(=O)C(CC#Cc1ccc2c(c1)[C@]1(C(=O)N2)[C@H](C(=O)O)[C@H]2C(=O)O[C@H](c3ccccc3)[C@H](c3ccccc3)N2[C@@H]1c1ccccc1OCCO)C(=O)OC -18.9

test system: not listed separately; assay: inhibition of PAO1 biofilm formation – strain PAO1, LB-PBS medium, absorbance 600 nm, primary screen (AID 1176); conditions: P. aeruginosa PAO1 growth/biofilm, A600, 12 h; higher = more signal

z-score, inactive:
O=C1c2ccccc2[C@](Cc2ccccc2I)(C(=O)NCc2ccccc2)[C@H](c2ccc(CO)cc2)N1C1CCCCC1 0.214
COc1ccc(C(O)C2C=CC3C(=O)N(C)C(=O)C3N2N2CCCCC2)cc1 (stereo not given) 0.49
C=C1C2CC3C(=C4C(CO[C@@H]4[C@H]4CCCN4S(=O)(=O)c4ccccc4[N+](=O)[O-])C4C(=O)N(C)C(=O)C34)CC2C(=O)N1C (stereo not given in full) 0.413
COCCOC(=O)N1C(=O)[C@@]2(c3cc(C#CC4=CCCCC4)ccc31)[C@H](c1ccc(O)cc1)N1[C@H](c3ccccc3)[C@H](c3ccccc3)OC(=O)[C@H]1[C@@H]2C(=O)Nc1nc2ccccc2s1 1.44
C[C@H]1C2=C3C(CC[C@H]4C(OCc5ccc(F)cc5C(F)(F)F)OC[C@](C)([C@@H]34)N(C(=O)OC(C)(C)C)C2)C(CO)C1CO (stereo not given in full) 2.31
COCCOC(=O)N1C(=O)[C@@]2(c3cc(C#CC4(O)CCCCCC4)ccc31)[C@H](C(=O)N1CCCCCCC1)[C@H]1C(=O)O[C@H](c3ccccc3)[C@H](c3ccccc3)N1[C@@H]2c1ccc(OCCO)cc1 2.03
COCCOC(=O)N1C(=O)[C@@]2(c3cc(C#CC4(O)CCCCCC4)ccc31)[C@H](C(N)=O)[C@H]1C(=O)O[C@H](c3ccccc3)[C@H](c3ccccc3)N1[C@@H]2c1ccccc1OCCO 1.68
CC(=O)N1Cc2ccccc2C[C@]2(N=C(c3ccc(OCCCO)cc3)O[C@@H]2c2ccccc2)C1=O 0.122
O=C1OCC=C[C@H]2OC34C=CCN(c5ccc(Cl)cc5)C(=O)[C@H]3N(CCCCCO)C(=O)[C@@H]4[C@@H]12 (stereo not given in full) -0.0963
C=C(C(=O)CC[C@H](OC(=O)c1cccnc1)c1cccc(OCCO)c1)C(C)C -0.116
CC(C)C(O)C1C=CC2C(=O)N(C)C(=O)C2N1N(c1ccccc1)c1ccccc1 (stereo not given) 0.186
O=C1O[C@@H](c2ccccc2)[C@@H](c2ccccc2)N2[C@@H](c3ccc(O)cc3)[C@]3(C(=O)Nc4ccccc43)[C@@H](C(=O)Nc3nc4ccccc4s3)[C@H]12 2.43
COC(=O)[C@@]1(Cc2ccc(OC)cc2)[C@H]2c3cc(C(=O)N(C)C)n(Cc4ccccc4)c3C[C@H]2CN1C(=O)c1ccccc1 0.756
CC1CC/C=C\[C@H]2OC34C=CCN(CCN5CCOCC5)C(=O)[C@H]3N(CCO)C(=O)[C@@H]4C2C(=O)O1 (stereo not given in full) 0.826
COC(=O)[C@]1(CCS(=O)(=O)c2ccccc2)N=C(c2ccc(OCCCO)cc2)O[C@@H]1c1ccccc1CN=[N+]=[N-] 1.32
CC(C)(C)OC(=O)CC[C@]1(C(=O)O)N=C(c2ccc(OCCCO)cc2)O[C@H]1c1ccccc1 -0.76
O=C1c2ccccc2[C@@]2(Cc3ccccc3N(C3CC3)C2=O)[C@H](c2ccc(CO)cc2)N1C1CCCCC1 0.264
COCCOC(=O)N1C(=O)[C@@]2(c3ccccc31)[C@H](c1ccc(OCCO)cc1)N1[C@H](c3ccccc3)[C@H](c3ccccc3)OC(=O)[C@H]1[C@@H]2C(=O)Nc1nc2ccccc2s1 2
[N-]=[N+]=Nc1ccccc1C[C@@]1(C(=O)O)N=C(c2ccc(OCCCO)cc2)O[C@@H]1c1ccccc1 0.342
CCCNC(=O)[C@@]1(c2ccc([N+](=O)[O-])cc2)CC(=O)N(C2CCCCC2)[C@@H]1c1ccc(CO)cc1I 0.429
COc1ccc([Si](C)(C)[C@H]2[C@H](CCn3cc([C@H](O)c4ccccc4)nn3)O[C@@]3(C(=O)N(Cc4ccc(N5CCOC5=O)cc4)c4ccccc43)[C@@H]2C)cc1 1.04
COCCCNC(=O)[C@@]1(Sc2ccc(C)cc2)CC(=O)N(Cc2cc(C(F)(F)F)cc(C(F)(F)F)c2)[C@@H]1c1ccc(CO)cc1 0.158
C=CCC(OC(C)=O)[C@@H]1[C@@H](N(Cc2cc3ccccc3o2)C(=O)Cc2ccc(F)cc2)c2cc(OCCCO)ccc2N1C(=O)c1ccc2ccccc2n1 (stereo not given in full) 0.243
CCCCC(=C=CC[C@@H](O)c1ccc(OCCO)cc1)C[C@@H](O)COCc1ccccc1 0.637
O=C1O[C@@H](c2ccccc2)[C@@H](c2ccccc2)N2[C@@H](c3ccc(O)cc3)[C@]3(C(=O)Nc4ccc(C#CCCO)cc43)[C@@H](C(=O)NC[C@H](O)c3ccccc3)[C@H]12 -0.192
[N-]=[N+]=Nc1ccccc1[C@@H]1OC(c2ccc(OCCCO)cc2)=N[C@]1(CCS(=O)(=O)c1ccccc1)C(=O)NCCN1CCOCC1 0.236
COCCCNC(=O)[C@@H]1c2ccccc2C(=O)N(Cc2ccccc2C(F)(F)F)[C@H]1c1ccc(CO)cc1 -0.727
NC(=O)N1C(=O)C2C(C1=O)C1C=C(CCCO)C2C(c2cccs2)N1Cc1cc2c(cc1Br)OCO2 (stereo not given) -0.259
CCOC(=O)C[C@H]1[C@H](OC(=O)c2ccccc2-c2ccccc2)[C@@H](NC(=O)CC(C)C)c2cc(OCCCO)ccc2N1C(=O)c1ccc2ccccc2n1 -0.483
CN1C(=O)C2C=CC(C(O)C3CCCCC3)N(N3CCCCC3)C2C1=O (stereo not given) 0.158
CO[C@H]1O[C@H](CO)[C@@H](OC(=O)Nc2ccc(C(F)(F)F)cc2)[C@H](OC(=O)Nc2ccc3c(c2)OCO3)[C@H]1OC(=O)Nc1ccc2c(c1)OCO2 0.854
NCCCCCCNC(=O)[C@@H]1C[C@@H]2C(=O)N3CCC[C@H]3C(=O)N2[C@@H]1c1ccc(O)cc1 -0.282
COC(=O)C(CC#Cc1ccc2c(c1)[C@]1(C(=O)N2)[C@H](C(=O)O)[C@H]2C(=O)O[C@H](c3ccccc3)[C@H](c3ccccc3)N2[C@@H]1c1ccccc1OCCO)C(=O)OC 2.07
CCOC(=O)[C@H]1C/C=C/C[C@H](C(=O)OCC)C(=O)O[C@H]2[C@@H](OC)O[C@H](CO)[C@@H](OC(=O)CCc3ccccc3)[C@@H]2OC1=O 0.759
C[C@]12C(=O)N(CCCCCCO)[C@@H]3C(=O)N(c4ccc(Cl)cc4)CC=CC31O[C@@H]1/C=C\CCCOC(=O)C12 (stereo not given in full) -0.0558
